Data reported in PubChem BioAssay (Tox21).
Results filed as inconclusive are left out. The source made the active and inactive calls. Unless noted, calls come from the whole dose curve; as a rule, active = well fitted curve in the direction sought with a large enough effect in the repeat runs; inconclusive = weak or mixed curves; inactive = no such curve, though single readings can be large; an effect the other way counts as inactive or inconclusive.

Assays:
[1] = qHTS RealTime-Glo MT Cell Viability Assay in HEK293 cells - 0 hour (AID 1224880); note: top concentration of the series differs between compounds; nearly all actives have a fitted effect of over 45% in size
Procedure, shortened: (§1)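 HEK293 cells mixed with RealTime-Glo reagents (NanoLuc plus cell-permeant prosubstrate) at 600 cells/well, preincubated 5 h at 37 C/5% CO2, then given 23 nL compound in DMSO. Nonlytic luminescence from viable cells was read at 0, 8, 16, 24, 32 and 40 h.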

[2] = A CellTox Green Cytotoxicity Assay to monitor cytotoxicity in HEK293 cells - 32 hour (AID 1224881); note: nearly all actives have a fitted effect of over 40% in size; note: potency is the fitted concentration of half-maximal effect
Procedure, shortened: (§2)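 HEK293 cells premixed with CellTox Green dye were seeded at 600 cells/well and left 5 h at 37 C/5% CO2 before pin transfer of 23 nL compound in DMSO. Fluorescence from dye bound to dead-cell DNA was read during 40 h treatment.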

[3] = A CellTox Green Cytotoxicity Assay to monitor cytotoxicity in HepG2 cells - 0 hour (AID 1224882); note: nearly all actives have a fitted effect of over 35% in size; note: potency is the fitted concentration of half-maximal effect
Procedure, shortened: (§3)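 HepG2 cells were seeded together with the CellTox Green dye at 600 cells/well, left 5 h at 37 C/5% CO2, then given compounds in DMSO. Fluorescence from dye bound to dead-cell DNA was read repeatedly over 40 h of treatment at 37 C.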

[4] = A CellTox Green Cytotoxicity Assay to monitor cytotoxicity in HepG2 cells - 32 hour (AID 1224883); note: nearly all actives have a fitted effect of over 50% in size; note: potency is the fitted concentration of half-maximal effect
Procedure, shortened: as §3

[5] = A CellTox Green Cytotoxicity Assay to monitor cytotoxicity in HEK293 cells - 8 hour (AID 1224884); note: nearly all actives have a fitted effect of over 35% in size
Procedure, shortened: as §2

[6] = qHTS RealTime-Glo MT Cell Viability Assay in HEK293 cells - 8 hour (AID 1224887); note: nearly all actives have a fitted effect of over 50% in size; note: potency is the fitted concentration of half-maximal effect
Procedure, shortened: as §1

[7] = A CellTox Green Cytotoxicity Assay to monitor cytotoxicity in HEK293 cells - 16 hour (AID 1224888); note: nearly all actives have a fitted effect of over 35% in size; note: potency is the fitted concentration of half-maximal effect
Procedure, shortened: as §2

[8] = qHTS RealTime-Glo MT Cell Viability Assay in HepG2 cells - 0 hour (AID 1224889); note: nearly all actives have a fitted effect of over 50% in size
Procedure, shortened: (§4)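 qHTS, HepG2, 600 cells/well, RealTime-Glo (NanoLuc + prosubstrate) added with cells; 5 h preincubation; DMSO compound addition; 37 C; luminescence at 0/8/16/24/32/40 h.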

[9] = A CellTox Green Cytotoxicity Assay to monitor cytotoxicity in HepG2 cells - 8 hour (AID 1224890); note: nearly all actives have a fitted effect of over 45% in size; note: potency is the fitted concentration of half-maximal effect
Procedure, shortened: as §3

[10] = qHTS assay to identify small molecule antagonists of the estrogen receptor alpha (ER-alpha) signaling pathway using the BG1 cell line in the presence of 0.1 nM 17-beta-estradiol - cell viability counter screen (AID 1259241); note: nearly all actives have a fitted effect of over 40% in size
Procedure, shortened: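 Viability in VM7Luc4E2 cells after 22 hr compound exposure under 0.1 nM 17beta-estradiol stimulation, by CellTiter-Fluor.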

[11] = qHTS assay to identify small molecule antagonists of the androgen receptor (AR) signaling pathway using the MDA cell line in the presence of 0.5 nM R1881 - cell viability counter screen (AID 1259242); note: nearly all actives have a fitted effect of over 45% in size
Procedure, shortened: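 MDA-kb2 cells (human breast carcinoma, stably carrying MMTV-luciferase reporter) were exposed to compounds with 0.5 nM R1881 (final) for 16 hr at 37C, 0% CO2; viability then read as live-cell protease fluorescence (CellTiter-Fluor, 30 min) in the same wells.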

[12] = qHTS assay to identify small molecule HDAC inhibitors (AID 1259364); note: top concentration of the series differs between compounds; nearly all actives have a fitted effect of over 45% in size
Procedure, shortened: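 Wild-type HCT-116 cells were plated overnight, exposed to compounds for 2 h at 37 °C, then given HDAC-Glo class I/II luminogenic reagent for 30 min at room temperature before luminescence was read.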

[13] = qHTS assay to identify small molecule agonists of the sonic hedgehog signaling (Shh) pathway - cell viability counter screen (AID 1259366); note: nearly all actives have a fitted effect of over 50% in size
Procedure, shortened: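 Stable Gli1-Luc NIH/3T3 clone, 2,000 cells/well. Compound exposure 24hr at 37C. Read-out: CellTiter-Fluor fluorescence.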

[14] = qHTS assay to identify small molecule antagonists of the sonic hedgehog signaling (Shh) pathway - cell viability counter screen (AID 1259367); note: nearly all actives have a fitted effect of over 55% in size
Procedure, shortened: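 After a 4 hr settling period, 3T3 Gli1-Luc cells were treated with DMSO-dissolved chemicals and conditioned medium, kept 24 hr at 37C in 5% CO2, and assayed for viability by CellTiter-Fluor fluorescence following 1 hr reagent incubation.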

[15] = qHTS RealTime-Glo MT Cell Viability Assay in HEK293 cells - 24 hour (AID 1224886)
Procedure, shortened: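 Assay medium contained NanoLuc luciferase plus cell-permeant prosubstrate, added with HEK293 cells at 600 cells/well. After 5 h at 37 C/5% CO2 compounds were added; plates stayed at 37 C for 40 h with serial luminescence reads.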

[16] = qHTS assay to identify small molecule phospholipidosis (PLD) inducers (AID 1259344; active = well fitted curve in the direction sought with a large enough effect; an effect the other way counts as inactive or inconclusive)
Procedure, shortened: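 HepG2 cells grown on collagen I take up LipidTOX Red while exposed to compound for 24 h; after fixation they are imaged at 20x and pit metrics are extracted.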

[17] = qHTS assay to identify small molecule HDAC inhibitors - cell viability counter screen (AID 1259365)
Procedure, shortened: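 Cytotoxicity was gauged in wild-type HCT-116 cells after a brief 2hr treatment with DMSO-dissolved compounds at 37C and 5% CO2, using CellTiter-Glo luminescence developed for 30min at room temperature.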

[18] = biological target: Androgen receptor (Homo sapiens) (UniProt P10275); test: qHTS assay to identify small molecule antagonists of the androgen receptor (AR) signaling pathway using the MDA cell line in the presence of 0.5 nM R1881 (AID 1259243); note: nearly all actives have a fitted effect of over 50% in size
Procedure, shortened: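 MDA-kb2 human breast carcinoma cells carrying an MMTV-luciferase reporter (AR- and GR-responsive) were plated, rested 5 hr at 37C, dosed with compounds, then stimulated with 0.5 nM R1881 (final) for 16 hr; luminescence was read after ONE-Glo.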

[19] = qHTS RealTime-Glo MT Cell Viability Assay in HepG2 cells - 16 hour (AID 1224885); note: nearly all actives have a fitted effect of over 50% in size
Procedure, shortened: as §4

[20] = biological target: Estrogen receptor (Homo sapiens) (UniProt P03372); test: qHTS assay to identify small molecule antagonists of the estrogen receptor alpha (ER-alpha) signaling pathway using the BG1 cell line in the presence of 0.1 nM 17-beta-estradiol (AID 1259244); note: nearly all actives have a fitted effect of over 50% in size
Procedure, shortened: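 VM7Luc4E2 cells (endogenous full-length ER-alpha, stable 4xERE-luciferase) were grown 5 days in phenol red-free medium with charcoal-stripped FBS, then exposed 22 h at 37C to compounds plus 0.1 nM (final) 17beta-estradiol; ONE-Glo luminescence read-out.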
% is set by controls: 0 for no effect and ±100 for the full control effect.

Sequence of Estrogen receptor (Homo sapiens) (P03372 whole entry, looked up): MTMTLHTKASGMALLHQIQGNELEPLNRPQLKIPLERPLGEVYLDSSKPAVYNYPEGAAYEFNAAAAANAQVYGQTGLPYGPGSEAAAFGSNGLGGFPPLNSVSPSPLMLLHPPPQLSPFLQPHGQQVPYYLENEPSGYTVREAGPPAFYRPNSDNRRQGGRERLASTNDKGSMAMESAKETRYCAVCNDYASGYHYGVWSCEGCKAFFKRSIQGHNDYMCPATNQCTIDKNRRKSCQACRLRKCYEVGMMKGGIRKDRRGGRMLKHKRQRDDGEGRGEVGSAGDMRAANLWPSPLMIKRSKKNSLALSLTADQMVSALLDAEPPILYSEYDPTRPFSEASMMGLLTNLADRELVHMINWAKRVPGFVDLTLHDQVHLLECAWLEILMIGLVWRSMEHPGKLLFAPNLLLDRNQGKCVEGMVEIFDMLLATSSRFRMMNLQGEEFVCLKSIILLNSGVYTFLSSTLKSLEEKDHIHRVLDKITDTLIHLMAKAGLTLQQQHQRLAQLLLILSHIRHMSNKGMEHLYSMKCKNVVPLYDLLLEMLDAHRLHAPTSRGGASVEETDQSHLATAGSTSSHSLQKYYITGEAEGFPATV
Sequence of Androgen receptor (Homo sapiens) (P10275 whole entry, looked up): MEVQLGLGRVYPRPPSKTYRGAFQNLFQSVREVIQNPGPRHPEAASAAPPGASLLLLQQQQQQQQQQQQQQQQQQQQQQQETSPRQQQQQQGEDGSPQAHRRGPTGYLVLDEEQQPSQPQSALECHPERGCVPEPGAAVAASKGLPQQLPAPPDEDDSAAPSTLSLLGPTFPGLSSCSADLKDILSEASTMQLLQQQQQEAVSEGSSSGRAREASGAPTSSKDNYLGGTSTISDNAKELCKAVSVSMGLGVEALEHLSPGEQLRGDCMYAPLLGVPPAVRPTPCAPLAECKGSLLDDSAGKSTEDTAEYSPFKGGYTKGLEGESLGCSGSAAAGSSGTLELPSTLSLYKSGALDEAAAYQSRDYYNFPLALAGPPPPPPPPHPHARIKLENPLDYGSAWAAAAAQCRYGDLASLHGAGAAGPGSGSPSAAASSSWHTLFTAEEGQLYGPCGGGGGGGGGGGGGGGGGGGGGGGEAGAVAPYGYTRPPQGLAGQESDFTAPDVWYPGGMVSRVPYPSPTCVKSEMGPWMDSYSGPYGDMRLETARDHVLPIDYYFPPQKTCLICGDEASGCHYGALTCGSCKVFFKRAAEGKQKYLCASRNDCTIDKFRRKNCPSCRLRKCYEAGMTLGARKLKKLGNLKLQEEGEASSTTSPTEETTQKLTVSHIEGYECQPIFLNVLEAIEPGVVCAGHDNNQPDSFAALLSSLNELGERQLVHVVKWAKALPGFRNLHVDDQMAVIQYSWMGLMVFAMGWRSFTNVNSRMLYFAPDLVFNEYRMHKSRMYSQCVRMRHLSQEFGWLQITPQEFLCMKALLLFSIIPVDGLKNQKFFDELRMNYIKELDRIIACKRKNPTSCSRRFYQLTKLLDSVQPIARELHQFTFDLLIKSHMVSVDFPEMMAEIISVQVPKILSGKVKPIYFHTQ

C=C(C)C(=O)OCCCCCCCCCCOC(=O)C(=C)C
inactive: Potency [1] | Potency [2] | Potency [3] | Potency [4] | Potency [5] | Potency [6] | Potency [7] | Potency [8] | Potency [9] | Potency [10] | Potency [11] | Potency [12] | Potency [13] | Potency [14]

CC(=O)Nc1ccn(C2COC(COC(=O)c3ccccc3)O2)c(=O)n1 (stereo not drawn)
inactive: Potency [1] | Potency [2] | Potency [3] | Potency [4] | Potency [5] | Potency [15] | Potency [7] | Potency [8] | Potency [9] | Potency [10] | Potency [11] | PLD induction [16] 1.43% [at 1.53 µM] | Potency [12] | outcome [17] | Potency [13] | Potency [14]

Clc1cccc(C(c2ccc3nc[nH]c3c2)n2ccnc2)c1 (stereo not drawn)
inactive: Potency [1] | Potency [2] | Potency [3] | Potency [4] | Potency [5] | Potency [7] | Potency [9] | Potency [10] | Potency [11] | Potency [18] | Potency [16] | Potency [12] | outcome [17] | Potency [13] | Potency [14]
active: Potency [6] 3.38 µM

CCC(C)C1N=C(C)C(C)S1 (stereo not drawn)
inactive: Potency [1] | Potency [2] | Potency [3] | Potency [4] | outcome [19] | Potency [15] | Potency [6] | Potency [7] | Potency [8] | Potency [9] | Potency [10] | Potency [11] | Potency [12] | Potency [13] | Potency [14]

CCCCCCCCCC(C)C=O (stereo not drawn)
inactive: Potency [1] | outcome [19] | Potency [15] | Potency [10] | Potency [11] | Potency [12] | outcome [17] | Potency [13] | Potency [14]
active: Potency [2] 21.9 µM | Potency [3] 24.5 µM | Potency [4] 21.9 µM | Potency [7] 21.9 µM | Potency [9] 24.5 µM

CC/C=C\CCO
inactive: Potency [1] | Potency [2] | Potency [3] | Potency [4] | Potency [5] | Potency [7] | Potency [9] | Potency [10] | Potency [11] | Potency [12] | outcome [17] | Potency [13] | Potency [14]

O=C(O)c1cccnc1Nc1cccc(C(F)(F)F)c1
inactive: Potency [1] | Potency [2] | Potency [3] | Potency [4] | outcome [19] | Potency [15] | Potency [6] | Potency [7] | Potency [8] | Potency [9] | Potency [10] | Potency [11] | Potency [20] | Potency [16] | Potency [13] | Potency [14]

O=C(Cl)c1ccc(F)c(Cl)c1
inactive: Potency [1] | Potency [2] | Potency [3] | Potency [4] | Potency [5] | Potency [7] | Potency [8] | Potency [9] | Potency [10] | Potency [11] | Potency [20] | Potency [12] | outcome [17] | Potency [14]

CC(=O)Oc1cccc2c1C(=O)c1c(OC(C)=O)cc(C(=O)O)cc1C2=O
inactive: Potency [1] | Potency [2] | Potency [3] | Potency [4] | outcome [19] | Potency [15] | Potency [6] | Potency [7] | Potency [8] | Potency [9] | Potency [16] | Potency [12] | outcome [17] | Potency [14]

CCCCCC1CCC(=O)O1 (stereo not drawn)
inactive: Potency [1] | Potency [2] | Potency [3] | Potency [4] | outcome [19] | Potency [15] | Potency [6] | Potency [7] | Potency [8] | Potency [9] | Potency [10] | Potency [11] | Potency [20] | Potency [12] | outcome [17] | Potency [13] | Potency [14]

C=CC(=O)NC(C)(C)C
inactive: Potency [1] | Potency [2] | Potency [3] | Potency [4] | Potency [5] | Potency [6] | Potency [7] | Potency [8] | Potency [9] | Potency [10] | Potency [11] | Potency [20] | Potency [12] | outcome [17] | Potency [14]

C[C@@H](O)[C@H]1C(=O)N2C(C(=O)O)=C(S[C@@H]3CN[C@H](CNS(N)(=O)=O)C3)[C@H](C)[C@H]12
inactive: Potency [1] | Potency [2] | Potency [3] | Potency [4] | Potency [5] | Potency [15] | Potency [6] | Potency [7] | Potency [9] | Potency [10] | Potency [11] | Potency [20] | Potency [16] | Potency [12] | outcome [17] | Potency [13] | Potency [14]

O=C(O)CCc1nc2ccccc2[nH]1
inactive: Potency [1] | Potency [2] | Potency [3] | Potency [4] | Potency [5] | Potency [15] | Potency [7] | Potency [8] | Potency [9] | Potency [10] | Potency [11] | Potency [20] | Potency [16] | Potency [12] | outcome [17] | Potency [13] | Potency [14]

CC(O)CN (stereo not drawn)
inactive: Potency [1] | Potency [2] | Potency [3] | Potency [4] | Potency [5] | Potency [15] | Potency [6] | Potency [7] | Potency [9] | Potency [10] | Potency [11] | Potency [20] | Potency [12] | outcome [17] | Potency [13] | Potency [14]

O=C(Cl)c1cc(Cl)cc(Cl)c1
inactive: Potency [1] | Potency [2] | Potency [3] | Potency [4] | Potency [5] | Potency [6] | Potency [7] | Potency [8] | Potency [9] | Potency [10] | Potency [11] | Potency [20] | Potency [12] | outcome [17] | Potency [13] | Potency [14]

COc1ccc(CN(CCN(C)C)c2ncccn2)cc1
inactive: Potency [1] | Potency [2] | Potency [3] | Potency [4] | Potency [5] | Potency [6] | Potency [8] | Potency [9] | Potency [10] | Potency [11] | Potency [16] | Potency [12] | outcome [17] | Potency [14]

CCCCOC(=O)C(C)Oc1ccc(Oc2ccc(C(F)(F)F)cn2)cc1 (stereo not drawn)
inactive: Potency [1] | Potency [2] | Potency [3] | Potency [4] | Potency [5] | Potency [7] | Potency [8] | Potency [9] | Potency [10] | Potency [11] | Potency [20] | Potency [12] | Potency [13] | Potency [14]
